Each structure is given as a SMILES string. A number with no mark means an inactive call.

The experiment concerns Vero E6 infected with SARS-CoV-2. The experiment is described as follows: SARS-CoV-2 infection rate relative to infected DMSO; higher = more infection, active = 60 or less. As to conditions: 24 h.
`CCCCN(CCCC)CCC(O)c1cc2c(Cl)cc(Cl)cc2c2cc(C(F)(F)F)ccc12` (stereo not given) [halofantrine] (10 µM): the SARS-CoV-2 infection rate is 79.5%.

For `COc1ccccc1OCC(O)CO` (stereo not given) [guaifenesin] (10 µM), the SARS-CoV-2 infection rate is 112%.

With `COc1ccc(OC)c(CN(C(C)=O)c2cc(F)ccc2Oc2ccccc2)c1` (10 µM), the SARS-CoV-2 infection rate is 95%.

`O=C1NN(C(=O)Nc2ccc(Br)cc2)[C@@H](c2ccccc2)[C@@H]1c1ccccc1` (10 µM): the SARS-CoV-2 infection rate is 108%.

Take `CC(C)[C@@H](C(=O)Nc1nccs1)c1ccc(Cl)cc1` (10 µM): the SARS-CoV-2 infection rate was 98.5%.

For the compound `NC[C@@H]1CC[C@@H](N)[C@@H](O[C@H]2[C@H](O)[C@@H](O[C@H]3O[C@H](CO)[C@@H](O)[C@H](N)[C@H]3O)[C@H](N)C[C@@H]2N)O1` [dibekacin] (10 µM), the SARS-CoV-2 infection rate was 103%.

On to `CC(C)(OCc1nn(Cc2ccccc2)c2ccccc12)C(=O)O` [bindarit] (10 µM), for which the SARS-CoV-2 infection rate is 112%.

Take `C[C@@H]1O[C@@H](O[C@H]2[C@H](Oc3cc(O)c(C(=O)CCc4ccc(O)cc4)c(O)c3)O[C@H](CO)[C@@H](O)[C@@H]2O)[C@H](O)[C@H](O)[C@H]1O` [naringin-dihydrochalcone] (10 µM): the SARS-CoV-2 infection rate was 107%.

Consider `CCC(=O)O[C@]1(C(=O)CCl)[C@@H](C)C[C@H]2[C@@H]3CCC4=CC(=O)C=C[C@]4(C)[C@@]3(F)[C@@H](O)C[C@@]21C` [clobetasol-propionate] (10 µM), for which the SARS-CoV-2 infection rate was 105%.

Turning to `O=C(O)Cc1ccccc1Nc1c(Cl)cccc1Cl` [diclofenac] (10 µM), the SARS-CoV-2 infection rate was 106%.

Turning to `CCOC(=O)N[C@@H]1CC[C@@H]2[C@@H](C1)C[C@H]1C(=O)O[C@H](C)[C@H]1[C@H]2/C=C/c1ccc(-c2cccc(F)c2)cn1` [vorapaxar] (10 µM), the SARS-CoV-2 infection rate is 106%.

Turning to `O=[N+]([O-])c1ccc2nc(COCc3nc4ccc([N+](=O)[O-])cc4[nH]3)[nH]c2c1` (10 µM), the SARS-CoV-2 infection rate was 94.5%.

For `CC1Oc2cc(cnc2N)-c2c(nn(C)c2C#N)CN(C)C(=O)c2ccc(F)cc21` (stereo not given) (10 µM), the SARS-CoV-2 infection rate is 99.5%.

`CCC(=O)O[C@H](CC(=O)O)C[N+](C)(C)C` [levocarnitine-propionate] (10 µM): the SARS-CoV-2 infection rate was 104%.

Take `CC(C)(C)CCN1C[C@@H]2[C@@H](CNC(=O)c3cc(Cl)cc(Cl)c3)[C@@H]2C1` (10 µM): the SARS-CoV-2 infection rate is 86%.

Consider `Nc1ccc(F)cc1NC(=O)c1ccc(CNC(=O)/C=C/c2cccnc2)cc1` [chidamide] (0.833333 µM), for which the SARS-CoV-2 infection rate is 107%.

For the compound `Oc1ccc(CC2NCCc3cc(O)c(O)cc32)cc1` (stereo not given) [higenamine] (0.833333 µM), the SARS-CoV-2 infection rate is 103%.

Take `Cc1nc(C#Cc2ccnc(Cl)c2)c(C)n1-c1ccc(F)cc1` [basimglurant] (10 µM): the SARS-CoV-2 infection rate is 112%.

For the compound `O=C(NCc1ccncc1)C12CC3CC(C1)CC(c1ccc(Cl)cc1)(C3)C2` (10 µM), the SARS-CoV-2 infection rate was 97%.

For the compound `CCOC(=O)Nc1ccc(NCc2c(C)cc(C)cc2C)cc1N` (10 µM), the SARS-CoV-2 infection rate was 108%.

Turning to `CC(=O)N(C)c1cccc(-c2ccnc3c(C(=O)c4cccs4)cnn23)c1` [indiplon] (10 µM), the SARS-CoV-2 infection rate was 116%.

With `Cc1cc(-c2nc(C(=O)Nc3cn(C4CCOCC4)nc3C(N)=O)co2)ccn1` (10 µM), the SARS-CoV-2 infection rate is 118%.

As to `OC(c1cc(C(F)(F)F)nc2c(C(F)(F)F)cccc12)C1CCCCN1` (stereo not given) [mefloquine] (0.833333 µM), the SARS-CoV-2 infection rate is 112%.

Take `CC(C)(Oc1ccc(C(=O)c2ccc(Cl)cc2)cc1)C(=O)O` [fenofibric-acid] (10 µM): the SARS-CoV-2 infection rate was 97%.

On to `COc1cc(N)c(Cl)cc1C(=O)NC1CN2CCC1CC2` (stereo not given) [zacopride] (10 µM), for which the SARS-CoV-2 infection rate is 89%.

Consider `CCCCC1(COC(=O)CCC(=O)O)C(=O)N(c2ccccc2)N(c2ccccc2)C1=O` [suxibuzone] (10 µM), for which the SARS-CoV-2 infection rate was 94.5%.

As for `O=C(NNC(=O)c1ccc(CNS(=O)(=O)c2ccc(F)c(Cl)c2)cc1)c1ccccc1` (10 µM), the SARS-CoV-2 infection rate was 114%.

As for `COc1cc(N)c(Cl)cc1C(=O)N[C@@H]1CCN(CCCOc2ccc(F)cc2)C[C@@H]1OC` (racemic) [cisapride] (10 µM), the SARS-CoV-2 infection rate is 112%.

Take `C[C@H](NC[C@H](O)CP(=O)(O)Cc1ccccc1)c1ccc(Cl)c(Cl)c1` (10 µM): the SARS-CoV-2 infection rate is 106%.

With `N#CCC(=O)NN` [cyacetacide] (10 µM), the SARS-CoV-2 infection rate was 102%.

Regarding `CCn1nc(C)c2c1C(c1ccccc1)=NCC(=O)N2` [ripazepam] (10 µM), the SARS-CoV-2 infection rate was 109%.

With `c1ccc(CCCCN2CCC(c3ccccc3)CC2)cc1` (10 µM), the SARS-CoV-2 infection rate was 73.5%.

`CO/N=C(\C(=O)N[C@@H]1C(=O)N2C(C(=O)[O-])=C(C[n+]3ccn4ncccc43)CS[C@H]12)c1nsc(N)n1` [cefozopran] (10 µM): the SARS-CoV-2 infection rate was 112%.

For the compound `Cc1onc(-c2ccccc2Cl)c1C(=O)N[C@@H]1C(=O)N2[C@@H]1SC(C)(C)[C@@H]2C(=O)O` [cloxacillin] (10 µM), the SARS-CoV-2 infection rate was 99.5%.

Turning to `COc1cc(OCc2cccc(-c3ccccc3)c2C)cc(OC)c1CN1CCCC[C@H]1C(=O)O` [PD1-PDL-inhibitor-1] (10 µM), the SARS-CoV-2 infection rate is 95%.

On to `CCN(CC)CCNC(=O)c1ccc(N)cc1` [procainamide] (10 µM), for which the SARS-CoV-2 infection rate was 116%.

Take `CCOc1cc2ncc(C#N)c(Nc3ccc(OCc4ccccn4)c(Cl)c3)c2cc1NC(=O)/C=C/CN(C)C` [neratinib] (10 µM): the SARS-CoV-2 infection rate was 102%.

Regarding `N#Cc1ccc(NCCNCC(=O)N2CCC[C@H]2C#N)nc1` (10 µM), the SARS-CoV-2 infection rate is 114%.

Turning to `CC(C)(C)c1cc(C(C)(C)C)c(NC(=O)c2c[nH]c3ccccc3c2=O)cc1O` [ivacaftor] (10 µM), the SARS-CoV-2 infection rate is 93%.

Turning to `CC[C@H]1[C@@H](O)[C@@H]2[C@H](CC[C@]3(C)[C@@H]([C@H](C)CCOS(=O)(=O)O)CC[C@@H]23)[C@@]2(C)CC[C@@H](O)C[C@@H]12` (10 µM), the SARS-CoV-2 infection rate was 106%.

These data come from the supplement of paper PMC13380429.
